H9c2 protect: protects H9c2 cardiomyocytes from peroxide injury | H2O2 injury protection, ATPLite, 2 h | protection from H2O2 cell death, % at 20 µM | 360,000 tested, 0.63% active;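 active = compounds giving at least 50% protection of heart cells from peroxide-induced death in the single-dose screen, raw or plate-pattern-corrected value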;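 note: 0% = DMSO wells with peroxide and 100% = DMSO wells without peroxide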
UBC9 SUMO inh: inhibitors of human SUMOylation (UBC9). P63279. HTRF SUMOylation assay, SAE1/SAE2 + UBC9, in vitro. inhibition, % at 35 µM. 290,000 tested, 0.36% active; in the data active = inhibition above about 50%, passing the limit was not always enough; inconclusive = no clear call, values can overlap the other calls
Target sequence (P63279 whole entry, looked up): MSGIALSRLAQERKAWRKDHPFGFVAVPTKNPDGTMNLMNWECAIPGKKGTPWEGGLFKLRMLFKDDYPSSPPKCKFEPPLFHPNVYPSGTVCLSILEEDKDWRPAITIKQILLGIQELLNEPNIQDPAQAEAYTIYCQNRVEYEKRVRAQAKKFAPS
NTR1 ag: agonists of human neurotensin receptor NTR1; P30989; NTR1-U2OS beta-arrestin-GFP spot imaging, agonist mode; activation, % at 20 µM; 330,000 tested, 0.17% active;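 active = activation at or above 40% of the spot to cytoplasm intensity ratio, with at least 20 cells analyzed; inconclusive = wells under 20 cells, flagged as cytotoxic or low count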;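 note: 0% = DMSO without peptide and 100% = 100 nM NTR1 peptide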
Target sequence (P30989 whole entry, looked up): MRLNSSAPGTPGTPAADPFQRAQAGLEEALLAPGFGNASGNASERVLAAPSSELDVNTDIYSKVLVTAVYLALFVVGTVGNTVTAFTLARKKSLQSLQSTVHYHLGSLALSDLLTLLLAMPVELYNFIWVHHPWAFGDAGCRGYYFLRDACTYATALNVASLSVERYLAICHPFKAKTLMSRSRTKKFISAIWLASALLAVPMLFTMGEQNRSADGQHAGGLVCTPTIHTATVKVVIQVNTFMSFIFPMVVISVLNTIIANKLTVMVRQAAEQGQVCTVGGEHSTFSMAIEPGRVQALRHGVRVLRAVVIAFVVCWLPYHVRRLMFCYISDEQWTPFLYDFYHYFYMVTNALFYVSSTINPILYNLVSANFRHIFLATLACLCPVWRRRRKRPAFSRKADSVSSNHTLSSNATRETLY
ALR inh: blocks human ALR sulfhydryl oxidase activity; purified ALR, DTT oxidation, H2O2 HRP-luminol luminescence; inhibition, % (test concentration not listed); 290,000 tested, 3.8% active; AID 485317;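 active = mean replicate inhibition above about 79%, with every replicate also reaching it, limit read from the data; inconclusive = only one of the two criteria met; inactive = mean below limit and not every replicate reaching it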
* marks the source's active call; other numbers are inactive results; ! = not confirmed by another sample. Most compounds without a hit are left out; they make up all but 3.9% or so of the library.

Screening CN(C)CCCNc1ccc(-c2n[nH]c(=O)c3ccccc23)cc1[N+](=O)[O-] returned H9c2 protect 55.1*, UBC9 SUMO inh 15.5, NTR1 ag -0.1 and ALR inh -74.4.
Screening N#Cc1ccc(Oc2nc(Nc3ccc(F)cc3)nc(N3CCCC3)n2)cc1 returned H9c2 protect -2.3, UBC9 SUMO inh -28.0, NTR1 ag 11.7 and ALR inh 3.9.
O=C(Nc1ccccc1-c1nc2ccccc2[nH]1)c1ccc(N2C(=O)CCC2=O)cc1 was read as H9c2 protect 28.5, UBC9 SUMO inh 13.9, NTR1 ag 20.3 and ALR inh 3.9.
Screening O=C(Nc1ccc(Br)cc1)c1cccnc1N1CCCCC1 returned H9c2 protect 2.4, UBC9 SUMO inh 26.9, NTR1 ag 3.6 and ALR inh -0.9.
Screening O=C(Cn1cc2c(n1)CCCC2)NC1CCCCCC1 returned H9c2 protect 11.9, UBC9 SUMO inh 10.2, NTR1 ag 2.8 and ALR inh 2.0.
Screening O=C(/C=C/[C@H]1O[C@@H](n2cnc3c(NC(=O)c4ccccc4)ncnc32)[C@H](O)[C@@H]1O)NCc1cccs1 returned H9c2 protect 5.9.
Screening COCCNC(=O)CSc1cc(-c2ccccc2)c2ccc(OC)cc2n1 returned H9c2 protect 13.3, UBC9 SUMO inh 8.5, NTR1 ag 7.2 and ALR inh 97.0*.
CCC(=O)NNC(=S)NC(=O)c1ccc(C)cc1 was read as H9c2 protect 8.6, UBC9 SUMO inh 2.2, NTR1 ag -0.1 and ALR inh 98.6*.
`Cc1noc(C)c1CSc1ncnc2sc3c(c12)CCC(C)C3` (configuration not stated) gave UBC9 SUMO inh 6.7, NTR1 ag 5.0 and ALR inh 4.8.
For CCCC(=O)n1nc(-c2ccc(C)cc2)nc1NCc1ccco1 the results were H9c2 protect -7.6, UBC9 SUMO inh 18.2, NTR1 ag 3.1 and ALR inh 89.6*.
`Cc1cc(Cl)ccc1OCC(=O)OCC(=O)Nc1ccc(F)c([N+](=O)[O-])c1` gave H9c2 protect -5.5 and UBC9 SUMO inh 7.8.
For Cc1ccc2c(c1)c(C)c(C)n2CC(O)CN1CCCCC1C (configuration not stated) the results were H9c2 protect 0.3, UBC9 SUMO inh 4.4, NTR1 ag -0.1 and ALR inh 94.8*.
Screening CC(=O)C1=C(O)C(=O)N(c2ccc(Br)cc2)C1c1cccc(F)c1 (configuration not stated) returned H9c2 protect -6.3, UBC9 SUMO inh 6.2 and NTR1 ag 0.0.
For Cc1nn(-c2ccccc2)c2sc(C(=O)NNC(=O)COc3cccc4ccccc34)cc12 the results were H9c2 protect -0.4, UBC9 SUMO inh 3.2, NTR1 ag 5.5 and ALR inh -0.1.
`CCN(CC)c1ccc(NC(=O)CN2CCN(CC(=O)Nc3ccccc3F)CC2)cc1` gave H9c2 protect 1.0, UBC9 SUMO inh -11.9, NTR1 ag -0.8 and ALR inh 99.0*.
Screening CCC(C(=O)Nc1ccccc1N1CCCC1)c1ccccc1 (configuration not stated) returned H9c2 protect -3.3, UBC9 SUMO inh 6.0, NTR1 ag 1.1 and ALR inh 97.9*.
`CC(=O)c1ccc(NC(=O)CSc2nnc(Cn3cnc4ccccc43)o2)cc1` gave H9c2 protect 1.6, UBC9 SUMO inh 13.4, NTR1 ag 2.0 and ALR inh 96.8*.
For COc1cc(/C=N/Nc2nc(=O)[nH]nc2C)ccc1O the results were H9c2 protect 2.0, UBC9 SUMO inh 4.5, NTR1 ag 3.9 and ALR inh 99.9*.
CC(C)C[C@H](N)c1nnc(SCC(=O)Nc2ccc(Br)cc2)o1 was read as H9c2 protect -4.2, NTR1 ag -0.3 and ALR inh 99.0*.
`CCN(CC)c1ccc(Nc2nc(N3CCOCC3)c3ccccc3n2)cc1` gave H9c2 protect -17.0, UBC9 SUMO inh 0.0, NTR1 ag 7.7 and ALR inh 99.3*.
CCOC(=O)C1CCN(C(=O)CS(=O)(=O)Cc2nc(-c3ccccc3Cl)oc2C)CC1 was read as H9c2 protect -8.1, UBC9 SUMO inh 2.4, NTR1 ag 1.5 and ALR inh inconclusive.
`COc1ccc(CCNC(=O)C/C(C)=N/NC(=O)C23CC4CC(CC(C4)C2)C3)cc1OC` gave H9c2 protect 17.5, UBC9 SUMO inh 0.8, NTR1 ag 1.8 and ALR inh 15.6.
Screening Cc1cccc(N2C(=O)C(O)=C(C(=O)c3cccs3)C2c2cccc(Oc3ccccc3)c2)n1 (configuration not stated) returned H9c2 protect 4.3, UBC9 SUMO inh 15.9, NTR1 ag -0.2 and ALR inh 97.8*.
CCOC(=O)c1c(C)n(C)c2cc(Br)c(O)c(O)c12 was read as H9c2 protect 6.9, UBC9 SUMO inh -0.1, NTR1 ag 3.3 and ALR inh 7.3.
`C=CCOc1cccc(C(=O)N2CCCC(Nc3ccc4c(c3)OCCO4)C2)c1` (configuration not stated) gave H9c2 protect -0.1, UBC9 SUMO inh -0.8, NTR1 ag 0.4 and ALR inh 91.2*.
Screening C[C@H]1COC(=O)[C@H](Cc2ccc(F)cc2)C/C=C\C[C@@H](CC(=O)N(CCO)Cc2ccccc2)C(=O)N1 returned H9c2 protect 10.4, NTR1 ag -0.8 and ALR inh -2.9.
For Cc1nc2ccc(C(=O)NCCCn3ccnc3)cn2c1N(C)CC1CCCCC1 the results were H9c2 protect 2.8.
For CN(C)c1cccc(C(=O)Nc2ccc(N3CCOCC3)cc2)c1 the results were H9c2 protect -3.2, UBC9 SUMO inh 5.4, NTR1 ag -0.7 and ALR inh 90.6*.
For CN(Cc1ccc2c(c1)OCO2)C(=O)c1cc(-c2ccccc2)c(N2CCOCC2)s1 the results were H9c2 protect 0.5, NTR1 ag 6.3 and ALR inh -0.4.
For CCN(CC)C(=O)c1sc2nc(-c3ccccn3)[nH]c(=O)c2c1C the results were H9c2 protect 16.7, NTR1 ag 2.4 and ALR inh -7.1.
O=C1NC(c2ccc(Br)cc2)=N/C1=C/c1ccco1 was read as H9c2 protect 0.0, UBC9 SUMO inh 50.6*, NTR1 ag 6.5 and ALR inh -5.1.
For CC(=O)Nc1ccc(SC[C@H](Cc2ccccc2)N2CC[C@@H](O)CCC2=O)cc1 the results were H9c2 protect 14.5, NTR1 ag -0.2 and ALR inh 98.9*.
For O=C(NCc1ccco1)c1ccc(COc2ccccc2Cl)cc1 the results were H9c2 protect -18.7, UBC9 SUMO inh -12.2, NTR1 ag 0.4 and ALR inh 99.3*.
For CC(=O)c1cccc(NC(=O)CSc2ccc(-c3ccco3)nn2)c1 the results were H9c2 protect -3.2, UBC9 SUMO inh 11.0, NTR1 ag 0.8 and ALR inh 64.4.
For CCOC(=O)CN[C@H]1CCC2C3CC=C4C[C@@H](O)CC[C@]4(C)C3CC[C@@]21C (some centres not stated) the results were H9c2 protect -6.5, NTR1 ag 2.2 and ALR inh -0.6.
`COc1ccccc1N1CCN(C(=O)CSc2nnnn2C2CC2)CC1` gave H9c2 protect 6.3 and NTR1 ag 0.2.
CN(CCNC(=O)C1(O)c2ccccc2NC(=O)N1c1ccccc1)Cc1ccccc1 (configuration not stated) was read as H9c2 protect -0.9, UBC9 SUMO inh 14.9, NTR1 ag 0.1 and ALR inh -4.8.
`N#Cc1cc(C(=O)c2cc(Br)ccc2O)cn(C2CCCCC2)c1=O` gave H9c2 protect -12.9, UBC9 SUMO inh -5.0, NTR1 ag 6.0 and ALR inh -5.5.

Screening results as filed in PubChem BioAssay.
